# Bioassay records as filed in PubChem BioAssay.
# T cruzi growth-1: T. cruzi proliferation inhibition | AID 624255 | inhibition, % at 8.34 µM | T. cruzi beta-gal in NIH3T3, GalScreen luminescence, 90 h | 77,000 tested, 5.9% active;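 active means mean inhibition above about 93%, with at least 55% of replicates each passing it, limit read from the data, passing the limit was not always enough; inconclusive means only one of those two conditions holds; inactive means neither condition holds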
# Pf Dd2 growth: inhibitors of Plasmodium falciparum Dd2 growth; P. falciparum Dd2 growth, SYBR Green, 72 h; active compounds read low; activity change, % at 10 µM; AID 1159554; 94,000 tested, 2.3% active; in the data active means activity change below about -80%; inconclusive means no clear call, values can overlap the other calls
# C diff growth: inhibitors of Clostridium difficile growth; Clostridium difficile clinical isolate growth, OD600, 24 h; active compounds read low; growth activity, negative = inhibition, % at 16 µg/mL (by protocol); 86,000 tested, 0.25% active; AID 1259249;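 active means mean growth activity at or below -80% and every replicate also at or below -80%; inconclusive means mean at or below -80% but some replicate above -80%; inactive means mean growth activity above -80%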;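 further: 0% = DMSO wells and -100% = levofloxacin 16 µg/mL wells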
# T cruzi growth-2: Trypanosoma cruzi proliferation inhibition. inhibition, % at 8.35 µM. shares compounds with T cruzi growth-1. 5,600 tested, 72% active. T. cruzi beta-gal in NIH3T3, GalScreen luminescence, 90 h. AID 651739;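 active means mean replicate inhibition above about 95% and at least 55% of replicates individually reaching it, limit read from the data; inconclusive means only one of the two criteria is met; inactive means neither criterion is met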
# T cruzi growth-3: inhibitors of T. cruzi proliferation. shares compounds with T cruzi growth-1. T. cruzi beta-gal in NIH3T3, GalScreen luminescence, 90 h. inhibition, % at 2.09 µM. 5,600 tested, 21% active;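 active means mean inhibition above about 95%, with at least 55% of replicates also reaching it, limit read from the data; inconclusive means meets just one of the two conditions; inactive means meets neither condition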;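 further: plate controls were neutral control median for no effect and positive control median for full effect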
# NIH3T3 tox: kills mouse NIH/3T3 fibroblasts; shares compounds with T cruzi growth-1; NIH/3T3 viability, CellTiter-Glo ATP luminescence, 90 h; cytotoxicity (signal decrease), % at 8.35 µM; 5,600 tested, 14% active;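 active means mean signal decrease across replicates above about 35% based on untreated-well scatter, with enough replicates individually passing, limit read from the data; inconclusive means no rule stated though some were filed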;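 further: 0% = median of neutral control wells and 100% = median of positive control wells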
# 3T3 cytotox 2: cytotoxicity in mouse NIH/3T3 fibroblasts. shares compounds with T cruzi growth-1. NIH/3T3 viability, CellTiter-Glo ATP luminescence, 90 h. inhibition, % at 24.9 µM. 5,600 tested, 56% active. AID 651744;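 active means mean loss of cell viability signal at or above a set limit, and enough replicates individually reaching it; inconclusive means meets only the mean limit or only the replicate share; inactive means meets neither condition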;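 further: 0% = median of neutral control wells and 100% = median of positive control wells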
# The depositor's hits bear a star; ? = inconclusive; nt = no result shown. Sampled rows, rich in hits. Any-hit rate of the full collection: about 6.7%.
SMILES,T cruzi growth-1,Pf Dd2 growth,C diff growth,T cruzi growth-2,T cruzi growth-3,NIH3T3 tox,3T3 cytotox 2
CN(C)CC#Cc1ccc([C@@H]2[C@H](CO)N3CCCCN(C(=O)Nc4cc(F)ccc4F)C[C@@H]23)cc1,?,-39,22,93,73,9,98*
COc1cccc(-c2ccc3c(c2)O[C@@H](CN(C)C(=O)C2CCOCC2)[C@H](C)CN([C@@H](C)CO)S3(=O)=O)c1,nt,-3,1,nt,nt,nt,nt
CO[C@H]1CN(C)C(=O)c2ccc(NC(=O)c3cnccn3)cc2OC[C@@H](C)N(CCc2ccccc2)C[C@@H]1C,70,-68,nt,nt,nt,nt,nt
CCCC#Cc1cnc2c(c1)C(=O)N([C@@H](C)CO)C[C@H](C)[C@@H](CN(C)S(C)(=O)=O)O2,12,10,-2,nt,nt,nt,nt
C/C=C/c1ccc2c(c1)O[C@H](CN(C)Cc1ccccc1F)[C@H](C)CN([C@@H](C)CO)S2(=O)=O,120*,5,-4,111*,78,36*,105*
CC(C)(C)[S@](=O)N1Cc2cc(C(=O)N[C@H]3CCN(Cc4ccccc4)C3)nc(-c3cccc(-c4ccncc4)c3)c2[C@@H]1CCO,nt,-78,-6,nt,nt,nt,nt
O=C(Nc1ccccc1F)N1CCCCN2[C@H](CO)[C@H](c3ccc(C#Cc4cccnc4)cc3)[C@@H]2C1,107*,?,-17,110*,78,43*,?
COc1ccc(NC(=O)N(C)C[C@@H]2Oc3ccc(NC(=O)Cc4cn(C)c5ccccc45)cc3C(=O)N([C@@H](C)CO)C[C@H]2C)cc1,-30,-11,5,nt,nt,nt,nt
COc1ccc(-c2ccc([C@@H]3[C@@H](CO)N4C(=O)CN(C(=O)c5ccc6c(c5)OCO6)C[C@H]34)cc2)cc1,nt,-21,6,nt,nt,nt,nt
C[C@H](CO)N1C[C@H](C)[C@H](CN(C)C(=O)c2cccc(F)c2)Oc2ncc(/C=C/c3ccccc3)cc2C1=O,107*,-70,-2,107*,46,27,67*
Cc1noc(C)c1NC(=O)N(C)C[C@H]1Oc2ccc(NS(=O)(=O)c3ccc(Cl)cc3)cc2CC(=O)N([C@@H](C)CO)C[C@H]1C,12,34,-1,nt,nt,nt,nt
C[C@@H]1CN([C@@H](C)CO)S(=O)(=O)c2ccc(C#CC3CC3)cc2O[C@@H]1CN(C)C(=O)Nc1cc(F)ccc1F,103*,-14,nt,114*,79,29,28*
COc1ccc2c3c(n(C)c2c1)[C@@H](CO)N(C(=O)C1CCCCC1)CC31CCN(C(=O)Nc2cccc(F)c2)CC1,nt,30,nt,nt,nt,nt,nt
C[C@@H]1CN([C@@H](C)CO)S(=O)(=O)c2ccc(-c3ccc(F)cc3)cc2O[C@@H]1CN(C)C(=O)C1CCC1,62,-7,nt,nt,nt,nt,nt
Cc1noc(C)c1NC(=O)N(C)C[C@@H]1Oc2ccc(NC(=O)Nc3cccc4ccccc34)cc2C(=O)N([C@H](C)CO)C[C@H]1C,1,38,-9,nt,nt,nt,nt
C[C@@H]1CCCCO[C@@H](CN(C)S(=O)(=O)c2ccc(Cl)cc2)[C@@H](C)CN([C@@H](C)CO)C(=O)c2cc(NS(=O)(=O)c3cccs3)ccc2O1,91,nt,14,nt,nt,nt,nt
COc1ccc(CN(C)C[C@H]2OCCCC[C@@H](C)Oc3ccc(NC(=O)Nc4ccccc4)cc3C(=O)N([C@H](C)CO)C[C@@H]2C)cc1,31,25,1,nt,nt,nt,nt
Cc1cccc(-c2ccc([C@@H]3[C@H](CO)N4CCCCN(S(=O)(=O)c5cccs5)C[C@@H]34)cc2)c1,103*,-28,40,106*,64,47*,102*
O=C(Nc1ccc(F)cc1)N1CCCCN2[C@H](CO)[C@H](c3ccc(-c4cccc(F)c4)cc3)[C@H]2C1,49,-26,57,nt,nt,nt,nt
CCNC(=O)Nc1ccc2c(c1)C(=O)N(C)[C@H]1CC[C@@H](CC(=O)NCc3ccc(F)cc3)O[C@H]1CO2,-3,-15,-2,nt,nt,nt,nt
COCCNC(=O)C[C@@H]1C[C@@H]2c3cc(NC(=O)CC4CC4)ccc3O[C@@H]2[C@H](CO)O1,7,25,1,nt,nt,nt,nt
CNC[C@@H]1Oc2c(NC(=O)C3CCOCC3)cccc2C(=O)N([C@H](C)CO)C[C@H]1C,38,-3,-6,nt,nt,nt,nt
COc1cccc(NC(=O)N(C)C[C@H]2Oc3ncc(C#Cc4ccccc4)cc3C(=O)N([C@@H](C)CO)C[C@@H]2C)c1,123*,-45,-11,112*,110*,-35,-1
C[C@H]1CN([C@@H](C)CO)S(=O)(=O)c2ccc(-c3cccc(C#N)c3)cc2O[C@H]1CN(C)C(=O)Nc1ccccc1F,117*,-69,1,103*,89,37*,64*
C[C@H]1CN([C@@H](C)CO)C(=O)c2cccc(NC(=O)c3ccc(-c4nccs4)cc3)c2O[C@@H]1CN(C)S(=O)(=O)c1ccc(F)cc1,-106,-3,-2,nt,nt,nt,nt
SMILES,T cruzi growth-1,Pf Dd2 growth,C diff growth,T cruzi growth-2,T cruzi growth-3,NIH3T3 tox,3T3 cytotox 2
CCCC(=O)Nc1ccc2c(c1)C(=O)N(C)C[C@@H](OC)[C@H](C)CN(CC1CCOCC1)[C@@H](C)CO2,0,nt,nt,nt,nt,nt,nt
Cc1ccccc1S(=O)(=O)N1CC[C@@H]2[C@H]1c1cc(-c3ccccc3)ccc1N(C)[C@H]2CO,98*,-70,0,107*,115*,12,103*
COc1ccccc1C#Cc1ccc2c(c1)[C@H]1[C@H](CCN1S(=O)(=O)c1ccccc1)[C@H](CO)N2,89,-67,-2,nt,nt,nt,nt
C[C@@H]1CCCCO[C@@H](CN(C)C(=O)Nc2ccccc2)[C@H](C)CN([C@@H](C)CO)C(=O)c2cc(NS(=O)(=O)c3ccc(Cl)cc3)ccc2O1,?,-17,1,108*,67,3,4
COc1ccccc1S(=O)(=O)N(C)C[C@H]1Oc2cc(C#CCC3CCCC3)ccc2S(=O)(=O)N([C@H](C)CO)C[C@@H]1C,nt,-3,7,nt,nt,nt,nt
O=C(c1ccc(F)cc1)N1CC[C@@H]2[C@H](CO)Nc3ccc(-c4ccccc4F)cc3[C@@H]21,?,-3,6,98*,95,6,85*
CCS(=O)(=O)N1CC2(CN(C(=O)Nc3cccc(F)c3)[C@H](CO)c3c2c2ccc(OC)cc2n3C)C1,nt,22,nt,nt,nt,nt,nt
CC(C)CC#Cc1ccc2c(c1)O[C@H](CN(C)Cc1ccncc1)[C@H](C)CN([C@@H](C)CO)S2(=O)=O,?,-70,6,95*,88,49*,97*
